The list is not random: actives were taken first. Their share in the collection is about 4.6%.
tim10-1 inh = inhibits growth of tim10-1 mutant yeast; S. cerevisiae tim10-1 ts strain growth, BacTiter-Glo, 24 h; inhibition, % at 20 µM; hit rate 2.2% among 330,000; AID 463190;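 active = inhibition of at least 40%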;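 also: mutant grown at 25 °C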
SKKanGAS inh = blocks kanamycin growth of S. pyogenes SKKanGAS strain; BacTiter-Glo, 6 h; inhibition, % at 7.5 µM; hit rate 1.3% among 300,000; AID 1662;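 active = mean replicate score, as percent of positive control median, at least 50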;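 also: strain carries kanamycin resistance gene driven by streptokinase promoter and grows in 40 µg/ml kanamycin; loss of luminescence reflects streptokinase promoter inhibition or plain growth inhibition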
NALP3 yeast inh = NALP3 inhibition in yeast. Yeast reconstituted NLRP3/ASC/caspase-1, beta-gal luminescence, 24 h. inhibition, % at 10 µM. AID 2825. hit rate 0.39% among 330,000;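 active = inhibition of 50% or more; inactive = inhibition below 50%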
tim23-1 inh = inhibits growth of tim23-1 mutant yeast; S. cerevisiae tim23-1 growth, BacTiter-Glo luminescence, 24 h; inhibition, % at 20 µM; hit rate 1.3% among 330,000; AID 463212;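 active = growth inhibition of the mutant yeast at or above 50%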;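 also: temperature-sensitive mutant grown at 25 °C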
TIM10 inh = inhibits growth of TIM10 yeast strain; S. cerevisiae TIM10 strain growth, BacTiter-Glo luminescence, 24 h; inhibition, % at 10 µM; hit rate 1.4% among 330,000;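 active = inhibition of 40% or more at the single tested concentration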;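 also: wild-type TIM10 isogenic control strain grown at permissive 25 °C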
Large screens that a line does not name were inactive.

N/C(=N\OC(=O)c1cc(Cl)ccc1Cl)c1ccncc1	none
COc1ccc(-n2c(=O)c3c4c(sc3n3c(=S)[nH]nc23)CCC4)cc1	SKKanGAS inh 65
Cc1ccccc1C(=O)NNC(=S)NC(=O)c1ccccc1	none
Cc1cc(C(=O)N/N=C/c2cc(Cl)cc([N+](=O)[O-])c2O)c2ccccc2n1	SKKanGAS inh 114
CCOc1ccc(CCNC(=O)COC(=O)c2ccc[nH]c2=O)cc1OCC	none (no result: SKKanGAS inh)
CCOC(=O)N1CCN(c2ncnc3scc(-c4ccccc4)c23)CC1	none
COc1cc(C(=O)NC(=S)N(C)Cc2ccccc2)cc(OC)c1OC	none
COc1cccc(/C=N/Nc2ccc([N+](=O)[O-])cn2)c1O	SKKanGAS inh 104
CN(CC1CCCO1)S(=O)(=O)c1ccc(C(=O)Nc2nnc(-c3ccccc3)o2)cc1 (configuration not stated)	SKKanGAS inh 84
COCCN(C(=O)c1ccc(OCC(C)C)cc1)c1c(N)n(Cc2ccccc2)c(=O)[nH]c1=O	none
O=C(CSc1nc2ccccc2o1)Nc1ccccc1N1CCCCCC1	SKKanGAS inh 59
O=C(Nc1ncc2c(n1)-c1ccccc1OC2)c1ccc(F)cc1	none
CCN1C(=O)C(CC(=O)Nc2ccc(Br)cc2)N(CCCc2ccccc2)C1=S (configuration not stated)	SKKanGAS inh 92
CCCCCn1c(CN2CCN(c3cc(Cl)ccc3C)CC2)nc2c1c(=O)[nH]c(=O)n2C	SKKanGAS inh 86
COC(=O)/C=C/c1ccc2c(c1)S(=O)(=O)N(Cc1ccc(OC)cc1)[C@H]2CC(=O)OC	none
CCCn1c(N)c(N(CCOC)C(=O)CSCC(=O)Nc2cccc(C)c2)c(=O)[nH]c1=O	none
CCn1c(SCC(=O)Nc2cc(Cl)ccc2OC)nnc1C1CC1	none
Cc1ccc(S(=O)(=O)Nc2ccccc2C(=O)Nc2nc(-c3ccc(F)cc3)cs2)cc1	SKKanGAS inh 106
COc1cccc2sc(Nc3nnc(-c4ccc(F)cc4)o3)nc12	SKKanGAS inh 88
COc1ccc(C)cc1NC(=O)Nc1ccccc1	none
O=C(CNC(=O)c1ccc2c(c1)OCO2)N/N=C/c1cc(Br)ccc1O	SKKanGAS inh 61
CC1CCN(C(=O)c2ccc(N3CCOCC3)c([N+](=O)[O-])c2)CC1	none (no result: SKKanGAS inh)
O=C(Nc1nnc(-c2ccc3c(c2)OCCO3)o1)c1ccc(Cc2ccccc2)cc1	SKKanGAS inh 102
O=C(O)C(c1ccccc1)N1C(=O)/C(=C\c2ccc(-c3ccccc3Cl)o2)SC1=S (configuration not stated)	SKKanGAS inh 102
O=C(N/N=C/c1cc(Br)c(O)c(Br)c1O)c1ccc2c(c1)OCCO2	none
Cc1cccc(-c2ccc3ncnc(NCc4cccs4)c3c2)c1	none (no result: SKKanGAS inh)
COc1ccc(CN2C(=O)c3ccccc3C(/C=N/OCc3ccc(Cl)cc3)C2=O)cc1 (configuration not stated)	SKKanGAS inh 97
CC1(C)COCN1S(=O)(=O)c1ccc(C(=O)Nc2nnc(-c3ccc(Cl)s3)o2)cc1	SKKanGAS inh 101
O=C(NNC(=S)Nc1ccc(Cl)c(Cl)c1)c1ccccn1	SKKanGAS inh 102
CCn1ccnc1CNC(=O)c1ccc(OC2CCN(C(=O)COC)CC2)cc1	none
O=C(CSc1nnc2ccccn12)NNC(=O)c1ccccc1F	none (no result: SKKanGAS inh)
COc1ccccc1CN1CC(C(=O)N(Cc2cnn(C)c2)C(C)C)CCC1=O (configuration not stated)	none
COc1cccc(NC(=S)Nc2cc(C)cc(C)n2)c1	none
Cc1cc(NC(=O)c2ccc(Cn3nc(C)c(Br)c3C)o2)no1	none
Nc1c(S(=O)(=O)c2cccs2)c2nc3ccccc3nc2n1/N=C/c1cccc(O)c1	SKKanGAS inh 72
O=C(Nc1ccccc1Cl)c1ccc(Cl)cc1Cl	none
COc1ccc(NC(=S)NC(NC(=O)c2ccc(Cl)cc2Cl)C(Cl)(Cl)Cl)c([N+](=O)[O-])c1 (configuration not stated)	SKKanGAS inh 50
CN1CCCN(S(=O)(=O)c2ccc(O)c(C(=O)O)c2)CC1	none
CCCCNC(=O)[C@H]1C[C@H]1[C@@H](O)[C@H](CO)NC(=O)[C@H](Cc1ccccc1)NC(=O)OC(C)(C)C	none
CCCC[n+]1c(-c2ccc(Cl)cc2Cl)csc1Nc1ccccc1	none
CCN1CCN(Cc2ccc(NC(=O)c3ccc(C)c(/C=C/c4cnc(Nc5cc(N6CCNCC6)nc(C)n5)cn4)c3)cc2C(F)(F)F)CC1	SKKanGAS inh 61
CCOc1ccc(Cc2nnc(SCC(=O)Nc3ccc(OC)cc3)n(N)c2=O)cc1	none
O=C(N/N=C/c1ccc(OC(F)F)cc1)c1cccc(S(=O)(=O)N2CCOCC2)c1	none
CCCOc1ccc(C(=O)C(CN2CCCC2)c2ccccc2)cc1 (configuration not stated)	none (no result: tim10-1 inh, NALP3 yeast inh, tim23-1 inh, TIM10 inh)
O=C(COC(=O)c1ccc(Cl)nc1)NC1CCCc2ccccc21 (configuration not stated)	none (no result: SKKanGAS inh)
Fc1ccccc1N=C1NN=C(c2ccccc2)CS1	SKKanGAS inh 67
COc1ccc(/C=N/NC(=O)c2ccoc2C)cc1OC	none
CCOc1ccccc1N(C)C(=O)c1ccc2c(=O)n3c(nc2c1)CCCCC3	none
COc1ccccc1/C=C/c1ccc2cccc(O)c2n1	SKKanGAS inh 97
CCn1cc(/C=C(\NC(=O)c2cc(OC)c(OC)c(OC)c2)C(=O)NCCCN2CCOCC2)c2ccccc21	none
Cc1ccc(/C=C/c2ccc(=O)n(Cc3ccccc3Cl)n2)cc1	SKKanGAS inh 69
Cc1ccc(C(=O)OCC(=O)N(C)C2CCS(=O)(=O)C2)cc1S(=O)(=O)N1CCCCC1 (configuration not stated)	none
CCN(CC)c1ccc(C(=O)NNC(=O)C2CSC3(C)CCC(=O)N23)cc1 (configuration not stated)	none (no result: SKKanGAS inh)
Cc1ccc(C(=O)NNC(=S)NC(=O)c2ccco2)cc1	SKKanGAS inh 73
O=C(Nc1ccc(NC(=O)c2ccc3c(c2)OCCO3)cc1)c1ccccc1	none
COc1cccc(C(=O)NC(=S)N2CCN(c3ccc(C(F)(F)F)cc3[N+](=O)[O-])CC2)c1	SKKanGAS inh 70
Cc1cc(O)c(C(C)C)cc1C1(c2cc(C(C)C)c(O)cc2C)OC(=O)c2ccccc21	SKKanGAS inh 84
Cc1cc(NC(=O)c2ccc(C)s2)n(-c2nc3ccccc3[nH]2)n1	SKKanGAS inh 52
N=C1/C(=C/c2ccc(-c3cccc(C(=O)O)c3)o2)C(=O)N=C2SC=C(c3ccccc3)N12	SKKanGAS inh 79
COc1cccc(C(C(=O)NC(C)(C)C)N(C(=O)CCC(=O)Nc2cc(C)on2)c2ccc3c(c2)OCCO3)c1OC (configuration not stated)	none
O=C(/C=C/c1ccccc1)NC(=O)c1ccccc1O	none
Cc1nc(N2CCC(C)CC2)c2c(C)c(C(=O)Nc3ccc(C)c(F)c3)sc2n1	none
COc1ccc(CN2CCCC(C(=O)Nc3cccc(-n4cccn4)c3)C2)c(F)c1 (configuration not stated)	none
C/C(=N\N=C(/N)SC1CC(=O)N(c2ccc(Cl)c(Cl)c2)C1=O)c1cccs1 (configuration not stated)	SKKanGAS inh 98
CC(Sc1nc2ncc(Cl)cc2[nH]1)C(=O)Nc1ccc(C(N)=O)cc1 (configuration not stated)	none
Cc1cccc(NC(=O)COC(=O)c2ccc([N+](=O)[O-])o2)c1C	none

Bioassay records (PubChem)
